Records with an inconclusive call do not appear. Unmarked numbers belong to inactive results. The source made the active and inactive calls. The call rests on the fitted dose curve; in most records, active means well fitted cell-killing curve with a large enough effect in the repeat runs; inconclusive means weak or mixed curves, or effect the other way; inactive means flat fitted curve, though single readings scatter.
Experiment: qHTS assay to identify small molecule agonists of the androgen receptor (AR) signaling pathway in the presence of an antagonist - cell viability counter screen (AID 1259379); further: nearly all actives have a fitted effect of over 25% in size
Conditions: MDA-kb2 viability, CellTiter-Fluor, 16 h; series mostly up to 92.4 µM; activity change, negative = cytotoxicity: at the top concentration
Description: National Center for Advancing Translational Sciences [NCATS]
NIH Chemical Genomics Center [NCGC]
U.S. Environmental Protection Agency [EPA]
National Institutes of Environmental Health Sciences [NIEHS]
National Toxicology Program [NTP]
U.S. Food and Drug Administration [FDA]
Androgen receptor (AR) is an important member of nuclear receptor family. Its signaling plays a critical role in AR-dependent prostate cancer and other androgen related diseases. Considerable attention has been given in the past decades to develop methods to study and screen for the environmental chemicals that have the potential to interfere with metabolic homeostasis, reproduction, developmental and behavioral functions. Therefore AR binding assay for screening against androgen agonists and antagonists can be used to identify potential endocrine disruptors.
MDA-kb2 cells (from ATCC, deposited by Wilson et al.) are human breast carcinoma cells that were stably transfected with a luciferase reporter gene under control of the MMTV promoter that contains response elements for both androgen receptor (AR) and glucocorticoid receptor (GR). This particular screening for measuring luciferase reporter gene activity using MDA-kb2 cells against Tox21 10K library compounds is a confirmation study on agonist mode screening in the presence of AR-antagonist compound (Nilutamide) at 3.0uM final concentration. The cytotoxicity of the compounds was tested in parallel by measuring the cell viability using CellTiter-Fluor assay system (Promega, Madison, WI) in the same wells.
Tox21 Assay Protocol Summary:
MDA-kb2 cells (cells cultured without CO2) were dispensed at 3,000 cells/well in 4uL of culture medium into white wall/solid-bottom 1536-well plates (Corning Life Sciences, Corning, NY) using a Multidrop Combi (Thermo Fisher Scientific Inc., Waltham, MA) dispenser. The assay plates were incubated at 37C and 0% CO2 for 5hr. One uL of 3.0uM (final concentration) Nilutamide or assay buffer was added using two separate tips of Flying Reagent Dispenser (FRD, Aurora Discovery, San Diego, CA). Then 23nL of compounds dissolved in DMSO at 15 concentrations and positive controls were transferred to the assay plates using a Pintool station (Wako, San Diego, CA). The assay plates were incubated at 37C and 0% CO2 for 16 hr. After 15hr incubation at 37C, 1uL/well CellTiter-Fluor reagent (Promega Corporation) was added to each well of the assay plates using FRD. After 1hr incubation at 37C and 0% CO2, the fluorescence signal was measured using a ViewLux plate reader (PerkinElmer, Shelton, CT).
On the % scale 0 is the no-effect control and ±100 the full control effect; potency means the concentration at half of the fitted maximal effect.

Row | SMILES | Potency | activity change, negative = cytotoxicity
1 | CCN(CC)c1ccc2c(c1)Oc1cc(N(CC)CC)ccc1C21OC(=O)c2ccccc21 | 7.5 µM (active) | 
2 | Cc1cccc(C)c1C |  | -2.29%
3 | Cc1ccc(N=Nc2c(O)ccc3ccccc23)c(C)c1 | 13.3 µM (active) | 
4 | O=C(c1ccccc1)c1ccc(Cl)cc1 |  | -2.71%
5 | NC(=O)c1ccccc1Cl |  | 0.0795%
6 | CCC(C)(C)c1ccc(CC(C)CN2C[C@@H](C)O[C@@H](C)C2)cc1 (stereo not given in full) |  | -9.44% [at 42.5 µM]
7 | CCCCCCCCCCCC(=O)Cl |  | 0.186%
8 | CCCOC(=O)c1ccc(O)cc1 |  | -0.159%
9 | SC1CCCCC1 |  | -0.809%
10 | c1ccc(-c2ccc(C(c3ccccc3)n3ccnc3)cc2)cc1 (stereo not given) |  | -6.81% [at 42.5 µM]
11 | c1ccc(C[P+](c2ccccc2)(c2ccccc2)c2ccccc2)cc1 | 2.73 µM (active) | 
12 | CC1(C)[C@H](C(=O)OCc2cccc(Oc3ccccc3)c2)[C@@H]1C=C(Cl)Cl |  | 3.36%
13 | CN1CC[C@H](c2c(O)cc(O)c3c(=O)cc(-c4ccccc4Cl)oc23)[C@H](O)C1 |  | -6.33% [at 42.5 µM]
14 | COc1cc([C@@H]2c3cc4c(cc3[C@@H](O[C@@H]3O[C@@H]5CO[C@@H](C)O[C@H]5[C@H](O)[C@H]3O)[C@H]3COC(=O)[C@H]23)OCO4)cc(OC)c1O |  | -2.98%
15 | CN1CCN(C)CC1 |  | 0.7%
16 | CC(C)=CCC[C@H](C)CC=O |  | 0.397%
17 | CCc1c(C)cc(N)c(CC)c1N |  | -1.08%
18 | CCC(O)CO (stereo not given) |  | -0.85%
19 | CC(=O)[C@]1(O)Cc2c(O)c3c(c(O)c2[C@@H](O[C@H]2C[C@H](N)[C@H](O)[C@H](C)O2)C1)C(=O)c1ccccc1C3=O | 9.44 µM (active) | 
20 | CC(=O)CC(N)=O |  | 0.0919%

Row | SMILES | Potency | activity change, negative = cytotoxicity
21 | Cn1ccnc1 |  | -0.858%
22 | CN(C/C=C/c1ccccc1)Cc1cccc2ccccc12 |  | -5.12% [at 42.5 µM]
23 | Clc1nc(C(Cl)(Cl)Cl)c(Cl)c(Cl)c1Cl | 21.7 µM (active) | 
24 | Clc1cccc(Cl)n1 |  | -0.145%
25 | CSc1ccc(O)cc1C |  | 4.07%
26 | COC(=O)c1ccc([N+](=O)[O-])cc1 |  | -1.39%
27 | O=C1OC(=O)c2cc(-c3ccc4c(c3)C(=O)OC4=O)ccc21 |  | 0.875%
28 | Nc1cc([N+](=O)[O-])ccc1Cl |  | 0.166%
29 | c1ccc(-c2nc3ccccc3[nH]2)cc1 |  | -10.4%
30 | C=CC(=O)O[C@H]1C[C@@H]2CC[C@@]1(C)C2(C)C |  | 0.568%
31 | Cc1ccc2sc3cccc(C)c3c2c1 |  | 0.959%
32 | Oc1ccc(C2(c3ccc(O)c(C4CCCCC4)c3)CCCCC2)cc1C1CCCCC1 | 43.3 µM (active) | 
33 | ClC(c1ccccc1)(c1ccccc1)c1ccccc1 |  | 5.6%
34 | C=COCCCC |  | 0.619%
35 | Nc1ccc2c(S(=O)(=O)O)cccc2c1S(=O)(=O)O |  | 6.24% [at 42.5 µM]
36 | c1ccc(-c2ccccc2-c2ccccc2)cc1 |  | 0.606%
37 | Oc1ccc2c(c1)CCC2 |  | 2.26%
38 | CCNc1nc(NC(C)(C)C)nc(OC)n1 |  | -1.17%
39 | C=Cc1ccc(O)c(OC)c1 |  | -2.27%
40 | Cc1cccc2c1ccc1ccccc12 |  | 3.25%

— PubChem BioAssay (Tox21)
